Screening data deposited in PubChem BioAssay by National Center for Advancing Translational Sciences (NCATS).
Hsp90 Hop PPI – changes Hsp90-Hop TPR2A binding signal, up or down | AID 595 | Potency, µM (titrated, usually from 57 µM), without a hit: top-dose activity change, negative = inhibition | 71,000 tested, 0.44% active | AlphaScreen TPR2A-His6 binding biotin-Hsp90 C-terminal peptide; active = well fitted curve in either direction with a large enough effect; inconclusive = small, poorly fitted or top-dose-only effect, or another doubt; also: potency is read from the fitted curve at half-maximal effect; % is scaled to controls: 0 for no effect and ±100 for the full control effect
IkB signaling – inhibitors of IkB signaling in ABC-DLBCL cells. ABC-DLBCL IkBa-CBG/CBR dual luciferase ratio, 4 h; response scale: scaled: untreated 0%, proteasome inhibitor 100%. 110,000 tested, 0.04% active. Potency, µM (series often up to 57.1 µM), for inactives: top-dose IkBa stabilization activation. AID 445; active = well fitted curve in the direction sought with a large enough effect in the signal ratio, not every such curve was filed as active; inconclusive = small, poorly fitted or top-dose-only effect, or a change in a side signal; the % refers to the signal ratio;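 also: potency is read from the fitted curve at half-maximal effect; the direction sought is a rising ratio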
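Luminescence ratio of IκBα-fused green versus native red beetle luciferase in OCI-Ly3 cells, 4 h post-doxycycline with compound; red signal alone, scaled from basal (0%) to zero light (-100%), flagged nonspecific or cytotoxic effects.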
p53ts 32C tox – p53ts cell cytotoxicity, permissive temperature | H1299-p53A138V at 32C, ATP luminescence viability, 24 h | AID 924 | 130,000 tested, 0.93% active | Potency, µM (doses to about 46.1 µM), for the others: at the top dose activity change, negative = cytotoxicity, hits mostly cytotoxic;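 also: potency is read from the fitted curve at half-maximal effect; 0% = DMSO and -100% = full killing by reference compound; nearly all actives have a fitted effect of over 55% in size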
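H1299-p53 A138V cells (temperature-sensitive p53) exposed 24 h to up to 46 uM compound at 32C, where p53 is wild-type in conformation. Viability read as ATP luminescence and normalised to DMSO and 100 uM tamoxifen. AC50 fitted with the Hill equation.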
p53ts 39C kill – cytotoxicity in p53ts cells at nonpermissive temperature; Potency, µM (top dose mostly 46.1 µM), without a hit: top-dose activity change, negative = cell killing, most hits filed as cytotoxic; 130,000 tested, 1.5% active; AID 902; H1299-p53A138V viability at 39C, ATP luminescence, 24 h; also: potency is read from the fitted curve at half-maximal effect; % is scaled to controls: 0 for no effect and ±100 for the full control effect; nearly all actives have a fitted effect of over 55% in size
Luciferase inh – blocks Photinus pyralis firefly luciferase activity; P08659; purified firefly luciferase, luminescence, 8 min; Potency, µM (series often up to 57.1 µM), for inactives: at the top dose activity change, negative = inhibition, usual class: inhibitors; 72,000 tested, 2.2% active; AID 411; also: potency is read from the fitted curve at half-maximal effect; % is scaled to controls: 0 for no effect and ±100 for the full control effect; nearly all actives have a fitted effect of over 40% in size
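Substrate buffer containing 10 uM ATP (pH 7.2 imidazole, Mg2+, KCl, detergent, BSA) is dispensed, compound pinned in, then luciferase/luciferin detector mix added. After 8 min at ambient temperature, light output is measured.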
IMPase inh – IMPase inhibition in cells; 120,000 tested, under 10 active; CHO-M1 cells, IP1 accumulation, HTRF TR-FRET ratio; AID 901; inhibition (IP1 accumulation), % at 46.1 µM; P97697; active = well fitted curve in the direction sought with a large enough effect in the signal ratio, not every such curve was filed as active; inconclusive = small, poorly fitted or top-dose-only effect, or a change in a side signal; inactive = no such curve, though single readings can be large or run the other way; the % refers to the signal ratio;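 also: cells stimulated with carbachol in lithium chloride buffer; plate controls were DMSO basal wells for no effect and reference inhibitor wells for full effect; higher means more IMPase inhibition seen as more IP1 and lower FRET ratio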
Target sequence (P97697 whole entry, looked up): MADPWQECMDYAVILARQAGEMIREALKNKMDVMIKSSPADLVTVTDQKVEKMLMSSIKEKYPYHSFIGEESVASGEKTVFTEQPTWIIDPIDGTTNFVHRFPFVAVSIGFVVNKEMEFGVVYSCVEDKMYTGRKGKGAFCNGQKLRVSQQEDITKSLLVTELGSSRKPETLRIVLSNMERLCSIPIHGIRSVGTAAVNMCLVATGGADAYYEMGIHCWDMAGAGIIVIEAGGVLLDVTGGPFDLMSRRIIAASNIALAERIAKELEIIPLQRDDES
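The IP-One HTRF competitive assay in carbachol-stimulated CHO-M1 cells quantifies cellular IP1. Compounds spanned up to 46 uM final, and activity is expressed as AC50 from concentration-response fits of the ratio and donor data.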
* = called active by the depositor; u = inconclusive; x = no result shown; [ ] = remark or other dose. The full list was thinned out, with hits kept by preference. Unless noted, calls follow the shape of the dose curve; as a rule, active = well fitted curve in the direction sought with a large enough effect; inconclusive = small, poorly fitted or top-dose-only effect, or another doubt; inactive = no such curve, though single readings can be large; an effect the other way counts as inactive or inconclusive.

SMILES | Hsp90 Hop PPI | IkB signaling | p53ts 32C tox | p53ts 39C kill | Luciferase inh | IMPase inh
Cc1cc(C(=O)Nc2nc3c(s2)CCCC3)cs1 | x | x | u | u | x | 10.7
Cc1c(C(=O)OCCOc2ccccc2)[nH]c2c1C(=O)CCC2 | -1.5% | u | -20.8% | -13.8% | 10µM* | 1.5
Cc1ccc(Cn2c(SCC(=O)NCc3ccccc3Cl)nc3ccsc3c2=O)cc1 | x | 0.3% | 6.8% | 10µM* | x | x
CCOC(=O)CCCc1sc(N)nc1-c1[nH]c(=O)[nH]c1C | 3.98µM* | 0.3% | -1.5% | -12.0% | -0.3% | -1.7
Fc1ccc(-c2cc(C(F)(F)F)nc(NCC3CCCO3)n2)cc1 (stereo not given) | u | 0.7% | 20.6% | -5.6% | -2.7% | 11.0
Cc1cccc(NC(=O)c2ccc3oc(=O)c(S(=O)(=O)c4ccc(F)cc4)cc3c2)c1C | x | u | -6.9% | u | x | x
O=C(OCc1nc2ccccc2s1)c1ccc(Br)s1 | u | 8.9% | 1.9% | -11.5% | -3.6% | -3.5
Cc1ccccc1-c1cncnc1Nc1ccccc1 | 0.7% | 2.7%[11.4 µM] | 7.8% | -3.5% | 1.0%[2.29 µM] | x
O=C(/C=C/c1cn(CC(O)CN2CCCCCC2)c2ccccc12)c1ccc(Br)cc1 (stereo not given) | x | 6.1% | -4.0% | u | x | x
Cc1cc(C)nc(Nc2ccc(N3CCOCC3)cc2)n1 | u | -3.3% | 12.6µM* | u | -29.5% | 18.9
Cc1nc2ccc3nc(NC(=O)c4ccc5c(c4)OCCO5)sc3c2s1 | -3.2% | 6.3% | -2.1% | 2.7% | -4.3% | u
COc1cc2c(cc1OC)n(CC(=O)c1cc(C)ccc1C)c(=O)n1nc(CCn3nc(C)cc3C)nc21 | x | -0.6% | 6.0% | -3.0% | x | x
CC(C)c1ccc(Nc2c(-c3ccccc3O)nc3cnccn23)cc1 | x | u | u | 5.01µM* | x | x
N[C@@H]1C=CC=C(C(=O)O)C1 | u | -3.3% | 8.4% | 16.0% | 0.4% | 0.6
CCN1CCN(C(=O)c2cc3c(=O)n4ccccc4nc3n2Cc2ccccc2)CC1 | -1.9% | 0.6% | 12.6µM* | 12.6µM* | 7.94µM* | -22.9
CC(C)(C)n1ncc2c(=O)n(CC(=O)OCc3ccccc3)cnc21 | 3.2% | 0.4% | u | -6.2% | 0.398µM* | 2.8
COc1ccccc1/C=N/Nc1nncc2ccccc12 | x | x | u | -7.5% | x | 0.1
CCOC(=O)c1ccc(NC(=O)N2CCN(CCc3ccccc3)CC2)cc1 | -2.2% | 3.7% | -17.6% | -0.7% | 25.1µM* | -6.0
O=C(NCCCN1CCOCC1)c1ccc(-n2c(=O)c(=O)[nH]c3ccccc32)cc1 | x | x | 8.4% | 1.3% | x | x
Cc1ccc2scc(N3CCCC(C)C3)c(=O)c2c1 (stereo not given) | x | u | 12.6µM* | u | x | x
O=C(CC1Nc2ccccc2NC1=O)c1ccccc1 (stereo not given) | 8.7% | u | u | u | 12.6µM* | 12.0
NC(=O)C1CCN(C(=O)c2ccc(NC(=O)c3nsc4ccccc34)cc2)CC1 | x | u | 2µM* | 2.51µM* | x | x
O=C(CN1C(=O)C(c2ccc(F)cc2)=NC12CCCCCC2)Nc1ccc(F)c(Cl)c1 | x | u | 19.8% | 10µM* | x | x
CC(C)(C)c1ccc(-c2nc(SCCCOc3ccccc3)n3[nH]c(=O)cc3n2)cc1 | x | u | 6.5% | 20µM* | x | x
COc1cccc(NC(=O)c2oc3ccccc3c2NC(=O)c2ccc(OC(C)C)cc2)c1 | x | 0.8% | u | 10µM* | x | x
SMILES | Hsp90 Hop PPI | IkB signaling | p53ts 32C tox | p53ts 39C kill | Luciferase inh | IMPase inh
COc1ccccc1NC(=O)CSc1nnc(NC(=O)Nc2ccc(C)cc2)s1 | x | u | 0.8% | u | x | x
OCCN(CCO)CC(O)Cn1c2ccccc2c2ccccc21 (stereo not given) | -1.8% | 0.9% | 5.6% | 2.2% | -1.3% | -5.8
COc1ccc(-c2nc(SCC(=O)Nc3ccc4c(c3)OCCO4)c(-c3ccccc3)[nH]2)cc1 | x | u | -16.4% | -24.6% | x | 6.2
N#Cc1ccc(OC(=O)c2cc(-c3ccc4c(c3)OCCO4)on2)cc1 | x | 2.6% | u | 12.6µM* | x | x
O=c1c2c(nc3cc(-c4ccc(F)cc4)[nH]n13)CCCC2 | -2.1% | u | 12.6µM* | 10µM* | 7.94µM* | -0.3
Cc1cccc(C(=O)Nc2nnc(SCc3cc(=O)n4cccc(C)c4n3)s2)c1 | x | -0.2% | 1.7% | 4.6% | x | x
COc1ccccc1-c1nnc(Nc2nc3c(OC)cccc3s2)o1 | 0.8% | u | 3.8% | u | u | 0.3
CCOc1ccc(-c2nc3cc(NC(=O)COc4cccc(C)c4)ccc3o2)cc1 | x | -1.5% | -8.3% | -4.6% | x | 1.0
O=C1NCCCC2c3cc(O)c4ccccc4c3OC12N1CCCCC1 (stereo not given) | u | u | 6.31µM* | 7.94µM* | -4.9% | u
O=C(Nc1cccnc1)c1cc(-c2cccc(Cl)c2)on1 | x | u | 5.9% | 23.4% | x | x
Cc1cccc(-c2nc3ccccc3n3c(-c4ccccc4)c4c(=O)n(C)c(=O)n(C)c4c23)c1 | x | 4.9% | 2.7% | 22.6% | x | 0.0
CCn1c(=N)n(CC(O)COc2ccccc2)c2ccccc21 (stereo not given) | x | -0.7% | -6.7% | 5.7% | x | x
NNC(=O)[C@@H](O)[C@H](O)[C@H](O)CO | -0.8%[11 µM] | 0.8%[11.4 µM] | 0.5%[9.22 µM] | 2.0%[9.22 µM] | 3.2%[11.4 µM] | x
O=C(Nc1cccc2nsnc12)c1ccc2c(c1)OCCO2 | u | u | u | u | 20µM* | 5.5
c1cc2c(cc1-c1cnc3n1CCC3)OCCO2 | -5.7% | u | u | 12.6µM* | -11.4% | -4.9
